# Results taken from PubChem BioAssay AID1220 (Sanford-Burnham Center for Chemical Genomics, 2008).
# Screen size: about 190,000 compounds; about 1,300 (0.68%) were called active. Cut-off read from the data, not from the text of the source: active = inhibition above about 50%; inactive = the rest. Shown is part of a subset that was picked to be rich in actives.
# Target: Mannose-6-phosphate isomerase (Homo sapiens) (UniProt P34949)
# Experiment: human PMI inhibitors, high substrate, primary screen, biochemical, fluorescence intensity, high mannose 6-phosphate (AID 1220)
# Conditions: recombinant PMI enzyme, coupled fluorescence intensity; at 20 µM; hits give high values
# Mannose-6-phosphate isomerase (Homo sapiens), sequence (P34949 whole entry, looked up): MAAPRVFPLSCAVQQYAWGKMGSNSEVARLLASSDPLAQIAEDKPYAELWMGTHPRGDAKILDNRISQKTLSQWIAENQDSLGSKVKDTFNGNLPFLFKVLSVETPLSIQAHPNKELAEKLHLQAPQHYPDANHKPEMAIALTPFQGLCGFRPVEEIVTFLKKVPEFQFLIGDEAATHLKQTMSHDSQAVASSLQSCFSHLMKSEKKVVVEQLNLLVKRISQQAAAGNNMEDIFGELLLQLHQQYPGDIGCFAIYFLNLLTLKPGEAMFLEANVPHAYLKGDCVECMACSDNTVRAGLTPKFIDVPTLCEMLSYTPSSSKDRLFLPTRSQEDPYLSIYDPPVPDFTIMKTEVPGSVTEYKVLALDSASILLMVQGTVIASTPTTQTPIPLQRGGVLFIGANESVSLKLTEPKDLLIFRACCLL
row,SMILES,inhibition
1,COc1cc(C2Nc3ccc4ncccc4c3C3=C2C(=O)CCC3)cc(OC)c1OC (configuration not stated),52.8% (active)
2,O=C(O)C1Sc2[nH]c(=O)sc2C2c3ccc(O)cc3OC(=O)C12 (configuration not stated),55.1% (active)
3,CC1CCN(S(=O)(=O)c2cccc(C(=O)NCc3ccco3)c2)CC1,-3.8% (inactive)
4,CCNc1cc(N2CCCC2)ccc1[N+](=O)[O-],32.8% (inactive)
5,CN(c1ccccc1)S(=O)(=O)c1cccc(C(=O)OCC(=O)NCCCN2CCCC2=O)c1,-7.4% (inactive)
6,CCOc1ccc(S(=O)(=O)N2CCN(c3ccccc3F)CC2)c2cccnc12,27% (inactive)
7,CCOC(=O)C(Cc1ccc(Cl)cc1Cl)c1ccno1 (configuration not stated),0.3% (inactive)
8,COc1ccc(Nc2nnc(Cc3ccc(Cl)cc3)c(=O)[nH]2)c(OC)c1,19.1% (inactive)
9,[O-][n+]1ccc(C2CC2)cc1,7.7% (inactive)
10,Nc1nonc1N1CCCCC1,13.1% (inactive)
11,COC(=O)N/N=C/c1cc(Cl)c(OCc2ccc(F)cc2)c(OC)c1,-6.1% (inactive)
12,COc1cc(NC(=O)C2=C(N3CCOCC3)/C(=C/c3ccc(Cl)cc3)CC2)cc(OC)c1OC,23.9% (inactive)
13,COc1ccccc1N1CCN(C(=O)c2ccc3c(Cl)c4c(nc3c2)CCCC4)CC1,14.1% (inactive)
14,O=C(NC1=NCCS1)c1ccccc1OCc1ccc(F)cc1,1.4% (inactive)
15,Cc1nnc(NC(=O)C(C)Oc2ccc3c(C)cc(=O)oc3c2)s1 (configuration not stated),-8.9% (inactive)
16,CCOC(=O)C1CCN(C(=O)Nc2ccc3nccnc3c2)CC1,49.9% (inactive)
17,CCOC(=O)/C(=C/c1c(C)n(C)c2ccc([N+](=O)[O-])cc12)C(C)=O,2.1% (inactive)
18,O=C(CSc1ncccc1C(=O)O)c1ccccc1,-60.9% (inactive)
19,CCCCCn1c(CN2CC(C)OC(C)C2)nc2c1c(=O)n(C)c(=O)n2C (configuration not stated),8.9% (inactive)
20,COC(=O)c1ccc2c(c1)N(C)C(=O)CS2,6.4% (inactive)
21,CC(=O)Nc1ccc(NC(=O)c2cccc3c2-c2ccccc2C3=O)cc1,-2.8% (inactive)
22,CC(=O)NCC(=O)OCC(=O)Nc1ccc(C(C)=O)cc1,-8.8% (inactive)
23,CCOc1ccc(N(Cc2cc3cc(OC)ccc3[nH]c2=O)C(=O)C2CCCO2)cc1 (configuration not stated),13.8% (inactive)
24,CN(C)c1ccc(N=Cc2ccco2)cc1,63.2% (active)
25,CCOc1cc(CNCc2ccncc2)cc(Br)c1OCc1ccc(F)cc1,5.1% (inactive)

row,SMILES,inhibition
1,COc1ccc(S(=O)(=O)N(CC(=O)N2CCN(c3ccccc3OC)CC2)c2ccccc2)cc1,13.1% (inactive)
2,CC(C)C1=CC(=NS(=O)(=O)c2cccc([N+](=O)[O-])c2)C=C(C(C)C)C1=O,59.4% (active)
3,Cc1cc(N/N=C/c2ccc(O)cc2O)nc(-c2ccccc2O)n1,52.9% (active)
4,COc1c2ccoc2c(OC[C@@H](O)C(C)(C)OC)c2oc(=O)ccc12,9.3% (inactive)
5,CC(=O)n1cc([C@@H]2C=C(C(=O)NCc3ccccc3)O[C@H](OCCCCO)C2)c2ccccc21,50.3% (active)
6,O=C1C2C3C=CC(C3)C2C(=O)N1/N=C/c1ccc(-c2ccccc2[N+](=O)[O-])o1 (configuration not stated),51.5% (active)
7,Nc1nc(SCC(=O)NCCO)nc2sc3c(c12)CCCC3,5.1% (inactive)
8,CCN1CCN(C(=O)c2ccccc2NS(=O)(=O)c2ccc(Cl)cc2)CC1,-3.6% (inactive)
9,CCOC(=O)C1(C)C=C(Nc2ccc(O)cc2)C(=O)N1c1ccc(O)cc1 (configuration not stated),58.5% (active)
10,O=C1NC(=S)S/C1=C/c1ccc(N2CCOCC2)o1,-14% (inactive)
11,O=C(OCC(=O)N1CCCC1)c1ccccc1OCc1ccccc1,4.1% (inactive)
12,COCCCNC(=O)c1cc(C(=O)c2c(-c3c(Cl)cccc3Cl)noc2C)c[nH]1,-2.4% (inactive)
13,COc1ccc(CC(=O)NC(=S)Nc2ccc(S(N)(=O)=O)cc2)cc1,-5.8% (inactive)
14,CN1COc2ccc3ccccc3c2C1,67.8% (active)
15,COc1ccc(C=Nc2ccc3[nH]ncc3c2)c(O)c1,59.8% (active)
16,COc1cccc(C2=Nc3cccc4cccc(c34)N2)c1,-64.5% (inactive)
17,CC(C)OC(=O)c1ccc(NC(=O)c2ccco2)cc1,6.2% (inactive)
18,Cc1ccc(/C=C/C(=O)c2ccccc2)cc1,11.2% (inactive)
19,COc1cc(C2C(C#N)=C(N)Oc3c2ccc2ccccc32)ccc1OCC(=O)Nc1ccc(C)cc1 (configuration not stated),24.1% (inactive)
20,CCOC(=O)C1(Cc2ccccc2C)CCCN(Cc2cc(OC)c(O)c(OC)c2)C1 (configuration not stated),65.5% (active)
21,Cc1c2c(c(C)n1C)C(C(=O)NC1CCCCC1)N(Cc1ccccc1)C2=O (configuration not stated),-4.7% (inactive)
22,Cn1c(=O)n(Cc2ccc(Cl)cc2)c(=O)c2c1nc1n2CCN1Cc1ccco1,7.4% (inactive)
23,COc1ccc(/C=C/C(=O)NC(=S)N2CCN(C)CC2)cc1,-10.4% (inactive)
24,Cc1cc(=S)cc(C)n1CCO,-138% (inactive)
25,O=C1CN(C(=O)c2ccccc2)c2ccccc2N1,6.5% (inactive)

row,SMILES,inhibition
1,N#Cc1ccccc1S(=O)(=O)N1CCN(CC(O)c2ccccc2)CC1 (configuration not stated),-12.7% (inactive)
2,CC(C)[C@H](NC(=O)c1ccccc1)C(=O)OCc1nnc(-c2ccccc2)o1,3.9% (inactive)
3,CC(=O)c1ccc(N2CCN(c3ccc(C(N)=O)cc3[N+](=O)[O-])CC2)cc1,-10.4% (inactive)
4,S=C(c1ccc2c(c1)OCO2)N1CCCC1,7.1% (inactive)
5,COC(=O)c1ccc(-c2sc3nc(N4CCOCC4)c4c(c3c2N)CCCC4)o1,20.1% (inactive)
6,CCn1cc(C(=O)N2CCn3c(nc4ccccc43)C2)c(=O)c2ccc(C)nc21,-2% (inactive)
7,Cc1cccc(N2CCN(C(=O)c3ccccn3)CC2C)c1 (configuration not stated),9.3% (inactive)
8,CC(=O)Nc1ccc(OCC(O)CN2CCN(c3cc(Cl)ccc3C)CC2)cc1 (configuration not stated),-2% (inactive)
9,Cc1onc(-c2c(Cl)cccc2Cl)c1C(=O)NCCCN1CCOCC1,-0.3% (inactive)
10,COc1ccc(OC)c2c1CCC2=O,-2.6% (inactive)
11,COc1ccc(Cn2c(SCc3ccc(C)cc3)nc3cc(OC)c(OC)cc3c2=N)cc1Cl,1.9% (inactive)
12,CN(C)C(=O)c1ccc2c(c1)n(C)c(=O)n2C,-6.4% (inactive)
13,CC1CCCCC1NC(=O)CCCn1c(=S)[nH]c2ccccc2c1=O (configuration not stated),-12.4% (inactive)
14,CCC(=O)N(C)/C=C1\Sc2ccccc2C1=O,5.7% (inactive)
15,O=C(O)c1cc(Cl)c(Cl)cc1C(=O)Nc1cccc2ncccc12,54.8% (active)
16,CCOC(=O)N1CCC(NC(=O)C2CCCN(c3nc4ccccc4o3)C2)CC1 (configuration not stated),3.2% (inactive)
17,COc1ccc(C(CNC(=O)CCOc2ccccc2)N(C)C)cc1 (configuration not stated),-3.8% (inactive)
18,CCOc1cc(-c2c(C#N)c(N)nc3c2CCCC3)ccc1O,12.6% (inactive)
19,CN(C)c1cc[nH]c(=O)c1C#N,6.4% (inactive)
20,CCN(CC)S(=O)(=O)c1ccc(Cl)c(NC(=O)c2ccc(C#N)cc2)c1,-3.1% (inactive)
21,CC1=CC2(O)OCCN(CCO)C2=CC1=O (configuration not stated),57.4% (active)
22,CC1CCN(C(=O)Nc2ccc3nsnc3c2)CC1,62% (active)
23,CCc1cc(=O)oc2cc(C)c3c(C)coc3c12,4.2% (inactive)
24,O=[N+]([O-])c1ccc(O)c(C=Nc2ccc3c(c2)OCCO3)c1,52.8% (active)
25,CC1(C)Oc2cc(N)c([N+](=O)[O-])cc2O1,28.1% (inactive)

row,SMILES,inhibition
1,O=C(O)/C(=C\c1ccc(Br)cc1)c1ccc(S(=O)(=O)N2CCCCC2)s1,3.7% (inactive)
2,COc1cccc(NC(=O)c2ccc(-c3ccccc3[N+](=O)[O-])o2)c1,-0.2% (inactive)
3,O=C1/C(=C\c2ccco2)SC(=S)N1c1ccccc1,51.3% (active)
4,O=C(COC(=O)c1sc2cc(F)ccc2c1Cl)Nc1ncc(Cl)cc1Cl,13.4% (inactive)
5,O=C(Nc1ccccc1)C1=C[C@H](c2ccccc2)C[C@H](OCc2ccc(CO)cc2)O1,8.7% (inactive)
6,O=C(OCC(=O)N1CCN(C(=O)c2ccco2)CC1)c1cc(-c2cccc(Br)c2)nc2ccccc12,9.6% (inactive)
7,NC(N)=N/N=C/c1ccc(OCc2ccccc2)cc1,1.2% (inactive)
8,CCOc1cc(N2CCOCC2)c(OCC)cc1NC(=O)c1ccccc1,28.4% (inactive)
9,Cc1cc(C)nc(NC(=O)c2csnn2)c1,-2.9% (inactive)
10,O=C(/C=C/c1ccco1)c1ccc(O)cc1,11.9% (inactive)
11,CCOc1ccc(NC(=O)c2ccccc2O)cc1,-0.8% (inactive)
12,O=C(O)CCNC(=O)/C(=C/C=C/c1ccccc1)NC(=O)c1ccccc1,-0.9% (inactive)
13,Cc1nnc(SCC(=O)NC2CCS(=O)(=O)C2)n1-c1ccccc1 (configuration not stated),-3.2% (inactive)
14,COc1cc(OC)cc(C(=O)N2CCCc3ccccc32)c1,12.7% (inactive)
15,CC(=O)c1cccc(N/C=C\C(=O)c2ccc(C)cc2)c1,1.9% (inactive)
16,CN1/C(=N\O)c2cccc3cccc1c23,42.5% (inactive)
17,O=C(Nc1ccccc1NC(=O)C1CCCO1)c1ccco1 (configuration not stated),51.8% (active)
18,Cc1cccc(C(=O)NC2CCN(CC(=O)NCc3cccs3)CC2)c1,-0.6% (inactive)
19,COc1cc(NCCC(=O)c2cccs2)c(OC)cc1Cl,51.4% (active)
20,CCN(CCO)c1ccc(NC(=S)Nc2cccc(S(=O)(=O)N(C)C)c2)cc1,54.1% (active)
21,CCCC1CCC(=NNC(=O)OC(C)(C)C)CC1 (configuration not stated),2.1% (inactive)
22,O=C(c1ccc(Cl)nc1)N1CCc2ccccc2C1,5.7% (inactive)
